EP2 antag: EP2 receptor (human) inhibition | P43116 | C6 glioma cells expressing human EP2, cAMP TR-FRET; cells stimulated with saturating PGE2 | inhibition, % at 25 µM | 260,000 compounds, 0.52% hits;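 active = percent inhibition above 40 after rounding to a whole number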;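 note: rat C6 glioma host cells with rolipram phosphodiesterase inhibitor present; the protocol text gives 20 µM as final concentration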
Target sequence (P43116 whole entry, looked up): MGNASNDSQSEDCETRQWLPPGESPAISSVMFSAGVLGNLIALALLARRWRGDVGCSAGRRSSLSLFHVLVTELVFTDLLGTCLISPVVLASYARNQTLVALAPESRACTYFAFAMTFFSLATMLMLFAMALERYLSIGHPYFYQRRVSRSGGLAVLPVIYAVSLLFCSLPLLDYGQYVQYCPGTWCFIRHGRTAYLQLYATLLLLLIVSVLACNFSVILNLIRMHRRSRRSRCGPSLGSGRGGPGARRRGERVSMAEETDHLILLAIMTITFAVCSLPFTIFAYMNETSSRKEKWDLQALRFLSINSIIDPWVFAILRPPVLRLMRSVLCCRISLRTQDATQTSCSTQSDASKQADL
Avidin fluor: avidin bead compound fluorescence profile; Avidin beads, compound fluorescence 488/530 nm, flow cytometry; hits give high values; fluorescence (KMESF) at 10 µM; 220,000 compounds, 0.38% hits; in the data active = fluorescence above about 47
GSH bead fluor: GSH bead compound fluorescence profile | GSH beads flow cytometry, compound fluorescence 488/530 nm; hits give high values | fluorescence (KMESF) at 10 µM | 190,000 compounds, 0.25% hits; in the data active = fluorescence above about 89;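 note: glutathione beads carrying GST-tagged Bcl family fusion proteins plus one bare bead set; values are compound well signal with DMSO vehicle wells as background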
Efa HMGR inh: inhibitors of class II HMG-CoA reductase from Enterococcus faecalis; purified E. faecalis HMGR, NADPH absorbance 340 nm kinetic; inhibition, % at 10 µM; 190,000 compounds, 0.41% hits; AID 1066;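 active = inhibition above a set limit, the median over all tested compounds plus 3 SD, cut at about 9.5% in these data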;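 note: enzyme runs in reverse so mevalonate oxidation gives rising NADPH absorbance; 0% = complete reaction with DMSO and 100% = background rate lacking mevalonate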
EP2 mod: EP2 receptor (human) modulation | EP2-expressing cells, cAMP HTRF FRET, PGE2 co-stimulation | induction, % at 25 µM | 260,000 compounds, 0.83% hits | AID 940;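 active = compounds whose cAMP rise, as percent of the full-agonist control response, exceeds 60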;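 note: rat C6 glioma line stably carrying human EP2 under a CMV promoter; the protocol text gives 20 µM as final concentration; 100% = response of wells given 1 µM PGE2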
The depositor's hits bear a star; x = no result shown. Sampled rows, rich in hits. Any-hit rate of the full collection: about 2.1%.

SMILES | EP2 antag | Avidin fluor | GSH bead fluor | Efa HMGR inh | EP2 mod
COC(=O)C1=C(C)NC(=O)NC1c1cccc2ccccc12 (stereo unspecified) | 13 | x | x | x | -26
OC(CNCc1ccco1)Cn1c2ccccc2c2ccccc21 (stereo unspecified) | 10 | 6 | 263* | 1 | -28
CCCn1nnc(NC(=O)c2cccc(OCC(C)C)c2)n1 | 16 | 7 | 264* | 1 | 2
O=C(CSC1CC(=O)N(c2ccc(C(=O)O)cc2)C1=O)Nc1ccc(Cl)cc1 (stereo unspecified) | 0 | 117* | 31 | -1 | 6
COc1ccc(-c2ccc(=O)n(CC3CCN(C(=O)CCc4ccccc4)CC3)n2)cc1 | x | x | x | x | -40
CC1Oc2nc3ccccc3cc2CN(C2CCC2)C1=O (stereo unspecified) | 8 | x | x | x | -2
CS(=O)(=O)N(CC(=O)NCc1ccccn1)C1CCCCC1 | 11 | x | x | x | -2
CCC(CO)NCc1sccc1C (stereo unspecified) | 3 | 21 | 11 | 10* | 16
CC1CC(C)CN(CCC(=O)Nc2ccc(Cl)cc2)C1 (stereo unspecified) | 25 | x | x | x | -96
COC(=O)c1cc(F)c(-n2cncn2)c(F)c1 | 10 | 4 | 18 | 2 | 1
O=C(CN1CCC2(CC1)NC(=O)c1ccccc1O2)NCc1ccccc1F | 6 | x | x | x | -56
Fc1c(F)c(C(F)(F)F)c(F)c(F)c1N/N=C\c1cccs1 | 124* | 8 | 72 | -8 | -47
CC(C)=CCc1c2c(c3occ(-c4ccc(O)cc4)c(=O)c3c1O)C=CC(C)(C)O2 | 12 | 12 | 14 | -4 | 37
COc1ccccc1Oc1nc(-c2ccccc2)cc(C)c1S(C)(=O)=O | 6 | 14 | 58 | -3 | 36
CC(C)(C)[C@H]1C=C(C(=O)N2CCN(Cc3ccc4c(c3)OCO4)CC2)O[C@@H](OCc2ccc(CO)cc2)C1 | 6 | 6 | 19 | 19* | -3
C=CCNC(=O)COC(=O)c1ccc(Sc2nncn2C)c([N+](=O)[O-])c1 | 5 | 86* | 5 | 1 | 13
COc1ccc2c(c1)c1ncnc(N3CCN(Cc4ccc5c(c4)OCO5)CC3)c1n2C | 10 | 11 | 26 | 0 | -9
COc1ccc(-n2nnnc2-c2ccccc2)cc1 | 4 | 9 | 24 | -2 | 5
CC1(C)CC2(CC(c3ccccc3Cl)c3ccc(O)cc3O2)NC(=O)N1 (stereo unspecified) | 4 | x | x | x | -2
O=C(COc1ncnc2ccccc12)N1CCN(S(=O)(=O)c2ccc(Cl)cc2)CC1 | 3 | 9 | 264* | 0 | 15
Clc1cccc(CNCc2ccco2)c1 | 5 | x | x | x | -17
O=c1cc(CSc2ccc([N+](=O)[O-])cc2)nc2sccn12 | 4 | 22 | 14 | 15* | 4
CC(=O)N=c1sc2nc3ccccc3nc2n1N(C(C)=O)C(C)=O | 81* | 13 | 14 | -1 | 24
CCc1ccc(N(CC(=O)NCc2ccc3c(c2)OCO3)S(C)(=O)=O)cc1 | 10 | x | x | x | 5
NC(N)=NC(N)=Nc1c(F)c(F)c(F)c(F)c1F | 64* | x | x | x | -122
SMILES | EP2 antag | Avidin fluor | GSH bead fluor | Efa HMGR inh | EP2 mod
CC(O)c1nc2cc(N)ccc2n1C (stereo unspecified) | 10 | x | x | x | 6
Cc1nnc(SCC(=O)Nc2ccccc2)n(N)c1=O | 4 | 55* | 19 | 3 | 18
COc1ccc(-n2c(N)c(C(=O)Nc3c(C)n(C)n(-c4ccccc4)c3=O)c3nc4ccccc4nc32)cc1 | 14 | 116* | x | x | -9
CC(C)Cn1cnc2c(Sc3c([N+](=O)[O-])ncn3C)nc(N)nc21 | 8 | x | x | x | 12
COC(=O)c1ccccc1NC(=O)Cn1cnc2c(cnn2-c2ccccc2)c1=O | 6 | 11 | 34 | -1 | -4
CCOC(=O)c1cnc(-n2nc(C)cc2C)nc1Nc1ccc(C)cc1 | x | 4 | 39 | -1 | 17
OCCCNc1nc(-c2cccc(Cl)c2)nc2ccccc12 | 11 | x | x | x | -63
Cc1nc(SCc2nc3ccccc3[nH]2)c2oc3ccccc3c2n1 | 30 | 133* | 19 | -2 | -54
CCOC(=O)Cc1csc(NC(=O)NC2(C(F)(F)F)Oc3cc(Cl)c(Cl)cc3O2)n1 | 25 | 12 | 35 | 3 | -30
CN(C)Cc1cc(C(C)(C)C)cc(CN(C)C)c1O | 18 | x | x | x | 9
Cc1nc2c([nH]1)C1(CCN(Cc3ccccc3)CC1)C(C#N)=C(N)O2 | 12 | 6 | 5 | 17* | 3
CCOc1ccc(C2C(C(=O)c3ccc(C)o3)=C(O)C(=O)N2CCOC)cc1OC (stereo unspecified) | 17 | x | x | x | -16
Cc1cccc(-c2n[nH]c(=S)o2)c1 | 41* | x | x | x | 36
O=C(O)c1ccc(Nc2nc(-c3ccc(O)c(O)c3)cs2)cc1 | 8 | x | x | x | -68
COC(=O)CSc1nc2ccc(NC(=O)CSc3nnnn3Cc3ccccc3)cc2s1 | 48* | 7 | 10 | 2 | -43
Nc1sc2c(c1C(=O)c1ccc(Br)cc1)CCC2 | 9 | x | x | x | 78*
CCc1cc(C(=O)OC)c(NC(=O)CC2NCCNC2=O)s1 (stereo unspecified) | 4 | 11 | 16 | -3 | 9
COc1ccc(C2=C(O)C(C)N(c3ccccc3)C2=N)cc1OC (stereo unspecified) | 7 | 53* | 11 | -4 | 23
C=C(C)CC(Nc1ccco1)c1ccccc1C (stereo unspecified) | 5 | x | x | x | 61*
CCCn1c2c(c(O)c(C(=O)OCC)c1=O)CCCC2 | 3 | x | x | x | 14
OC1CCCN(Cc2ccc3ccc4cccc5ccc2c3c45)C1 (stereo unspecified) | 9 | 142* | 24 | 3 | -72
Cc1ccc(C(=O)N/N=C/C=C/c2ccccc2)o1 | 4 | 36 | 20 | 11* | -10
O=c1c2c(-c3cccs3)csc2ncn1-c1ccccc1 | 6 | 24 | 24 | -10 | 15
NC(=O)c1cn(-c2ccccc2)nc1-c1cc2ccccc2oc1=O | 0 | 13 | 21 | -6 | 98*
CC1(C)Cc2c(C#N)c(N3CCN(C(=O)c4ccccc4)CC3)nc(-c3ccco3)c2CS1 | 9 | 26 | 25 | -10 | 19
SMILES | EP2 antag | Avidin fluor | GSH bead fluor | Efa HMGR inh | EP2 mod
CCc1cc2c(N3CCCCC3)ncnc2s1 | 10 | 6 | 247* | -3 | -6
CC1(C)Cc2cccc(C(=O)Nc3ccc(F)cc3F)c2O1 | 4 | 4 | x | x | 82*
O=C(O)c1ccc2c(c1C(=O)O)C(=O)OC2(c1ccc(O)cc1)c1ccc(O)cc1 | 44* | x | x | x | 20
CC(C)(C)OC(=O)N1CCC[C@H](C(=O)c2ccccc2F)C1 | 8 | x | x | x | 6
Cc1cc(Cc2cc(Cc3cc(C)cc(C(C)(C)C)c3O)c(C)cc2C)c(O)c(C(C)(C)C)c1 | 52* | x | x | x | 19
COc1cccc2sc(NC(=O)c3ccc(Br)s3)nc12 | 26 | 7 | 265* | -1 | 32
